# Experimental data: PubChem BioAssay
# Active and inactive are the calls of the source.
# Columns and labels:
# [1] = system: Human papillomavirus type 1a protein E7 (residues 44-93); assay: small molecules binding HPV E7 44-93 – biochemical, small-molecule microarray, residues 44-93, 635 nm fluorescence, primary screen (AID 1108); settings: fluorescence 635 nm, higher = more signal;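 note: E7 fragment applied at 1 µg/mL in TBST for 1 h at 4 C; score combines spot fluorescence with its signal to noise ratio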
# [2] = hepatitis C replication reporter changes, two-sided – Huh7 cells, luciferase reporter, HCV replication inhibitor project, primary screen (AID 1109); settings: Huh7 HCV replicon luciferase reporter, 48 h; higher = more signal;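 note: huh7 hepatoma cells harbouring a luciferase neomycin HCV replicon reporter; luciferase luminescence as measure of HCV replicon replication; test concentration not given here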
# [3] = molecular target: Left-right determination factor 2 (Homo sapiens) (UniProt O00292); assay: small molecules binding LEFTY2 protein – biochemical, small-molecule microarray, 635 nm fluorescence scan, primary screen (AID 1110); settings: higher = more signal
# Chain of Left-right determination factor 2 (Homo sapiens) (O00292 whole entry, looked up): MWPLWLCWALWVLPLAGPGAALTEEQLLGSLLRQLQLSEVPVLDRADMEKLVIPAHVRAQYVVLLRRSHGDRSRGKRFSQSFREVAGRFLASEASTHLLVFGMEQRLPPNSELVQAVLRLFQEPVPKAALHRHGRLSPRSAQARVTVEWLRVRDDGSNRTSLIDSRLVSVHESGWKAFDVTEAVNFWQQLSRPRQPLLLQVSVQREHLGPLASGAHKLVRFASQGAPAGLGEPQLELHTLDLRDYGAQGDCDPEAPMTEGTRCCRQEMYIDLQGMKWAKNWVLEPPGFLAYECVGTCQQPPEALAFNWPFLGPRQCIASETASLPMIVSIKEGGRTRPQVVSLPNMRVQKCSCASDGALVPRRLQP
# [4] = molecular target: Calmodulin-1 (Homo sapiens) (UniProt P0DP23); assay: small molecules binding calmodulin-1 with EGTA – biochemical, small-molecule microarray, Cy5-labelled CALM1, profiling panel (AID 1111); settings: Cy5-CALM1 binding fluorescence, higher = more signal;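 note: labelled calmodulin applied in Tris saline Tween buffer holding calcium plus EGTA and DTT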
# [5] = molecular target: Calmodulin-1 (Homo sapiens) (UniProt P0DP23); assay: small molecules binding Ca-loaded calmodulin-1 – biochemical, small-molecule microarray, Cy5-labelled CALM1, plus calcium, artefact control for SMM control-protein annotation, profiling panel (AID 1112); settings: Cy5-CALM1 binding fluorescence, higher = more signal;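 note: score merges spot fluorescence with signal to noise from triplicate slides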
# [6] = probe aWnt5a binding to arrayed compounds – biochemical, biotinylated probe, 635/667 nm fluorescence, primary screen (AID 1113); settings: small-molecule microarray, higher = more signal;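 note: score merges 667 nm fluorescence intensity with signal-to-noise per printed feature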
# [7] = probe aShh binding to arrayed compounds – biochemical, biotinylated probe, 635/667 nm fluorescence, primary screen (AID 1114); settings: small-molecule microarray, higher = more signal;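 note: probe is biotin-labelled aShh protein from a stem cell growth factor screen; measures binding of labelled protein to compounds printed on the slide; score merges feature fluorescence at 667 nm with signal-to-noise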
# [8] = probe aNog binding to arrayed compounds – biochemical, biotinylated probe, 635/667 nm fluorescence, primary screen (AID 1115); settings: small-molecule microarray, higher = more signal;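 note: probe is biotinylated aNog protein used at 0.15 µg/mL for 1 h at 4 C; z-score combines 667 nm fluorescence of each spot with its signal to noise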
# [9] = molecular target: Torsin-1A-interacting protein 1 (Homo sapiens) (UniProt Q5JTV8); assay: compound microarray binding of lysate hLAP1 – cell lysate, small-molecule microarray, COS7 lysate, 635/667 nm fluorescence, primary screen (AID 1116); settings: 635 nm fluorescence, higher = more signal
# Chain of Torsin-1A-interacting protein 1 (Homo sapiens) (Q5JTV8 whole entry, looked up): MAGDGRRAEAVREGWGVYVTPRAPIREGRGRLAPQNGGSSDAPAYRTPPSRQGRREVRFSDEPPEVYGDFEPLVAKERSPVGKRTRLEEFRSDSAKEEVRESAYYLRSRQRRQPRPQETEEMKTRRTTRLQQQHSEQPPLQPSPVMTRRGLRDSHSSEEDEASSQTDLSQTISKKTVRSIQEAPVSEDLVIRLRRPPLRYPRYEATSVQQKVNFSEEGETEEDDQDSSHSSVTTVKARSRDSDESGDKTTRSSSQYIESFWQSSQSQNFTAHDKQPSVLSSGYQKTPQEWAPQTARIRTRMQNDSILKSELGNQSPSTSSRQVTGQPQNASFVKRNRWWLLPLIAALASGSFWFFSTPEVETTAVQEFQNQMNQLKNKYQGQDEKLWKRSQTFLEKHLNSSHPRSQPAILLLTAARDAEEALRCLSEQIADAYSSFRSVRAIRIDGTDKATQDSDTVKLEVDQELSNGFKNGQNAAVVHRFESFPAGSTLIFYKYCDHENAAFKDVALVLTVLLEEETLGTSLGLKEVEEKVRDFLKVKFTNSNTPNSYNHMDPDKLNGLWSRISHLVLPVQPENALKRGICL
# [10] = molecular target: Alpha-bungarotoxin (Bungarus multicinctus) (UniProt P60615); assay: compounds binding labelled alpha-BTX control protein – biochemical, small-molecule microarray, Alexa647 label, 635/667 nm fluorescence, artefact control for SMM control protein annotation, profiling panel (AID 1117); settings: alpha-BTX-A647 binding fluorescence, higher = more signal
# Chain of Alpha-bungarotoxin (Bungarus multicinctus) (P60615 whole entry, looked up): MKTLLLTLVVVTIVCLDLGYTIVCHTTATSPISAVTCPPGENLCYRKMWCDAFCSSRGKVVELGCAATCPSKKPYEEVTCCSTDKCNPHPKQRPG
# Albumin (Bos taurus) = Albumin (Bos taurus) (UniProt P02769); assay: compounds binding labelled BSA control protein – biochemical, small-molecule microarray, Alexa647 label, 635/667 nm fluorescence, artefact control for SMM control protein annotation, profiling panel (AID 1118); settings: BSA-A647 binding, fluorescence 635 nm, higher = more signal;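 note: score merges 667 nm emission intensity and signal-to-noise per printed compound spot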
# Chain of Albumin (Bos taurus) (P02769 whole entry, looked up): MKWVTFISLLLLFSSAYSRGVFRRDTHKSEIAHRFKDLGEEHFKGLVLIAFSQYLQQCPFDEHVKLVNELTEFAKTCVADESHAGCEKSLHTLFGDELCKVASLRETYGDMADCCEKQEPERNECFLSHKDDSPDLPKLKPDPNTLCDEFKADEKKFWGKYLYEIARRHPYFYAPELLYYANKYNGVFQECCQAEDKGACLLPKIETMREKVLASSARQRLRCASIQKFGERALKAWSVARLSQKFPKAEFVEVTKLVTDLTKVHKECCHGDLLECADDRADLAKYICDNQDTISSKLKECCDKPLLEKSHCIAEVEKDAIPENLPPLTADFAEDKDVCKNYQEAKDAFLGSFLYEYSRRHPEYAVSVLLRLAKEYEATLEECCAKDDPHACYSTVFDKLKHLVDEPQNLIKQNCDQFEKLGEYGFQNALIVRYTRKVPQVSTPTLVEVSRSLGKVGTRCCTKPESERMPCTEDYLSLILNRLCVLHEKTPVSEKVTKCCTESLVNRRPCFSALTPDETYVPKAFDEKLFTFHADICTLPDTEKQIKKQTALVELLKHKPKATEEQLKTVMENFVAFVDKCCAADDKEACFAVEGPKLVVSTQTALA
# [11] = probe aXIP binding to arrayed compounds – biochemical, NeuroSMM set, 635/667 nm fluorescence, primary screen (AID 1119); settings: small-molecule microarray, higher = more signal, called active from +8 up or from −8 down;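 note: probe is the protein aXip251-270 applied at 1 µg/mL to compound-printed slides; binding of probe to printed compounds measured as 667 nm fluorescence plus signal to noise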
# [12] = probe aNOTCH3 binding on compound microarray – biochemical, small-molecule microarray, 635/667 nm fluorescence, primary screen (AID 1120); settings: higher = more signal;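 note: probe is a biotin-tagged antibody raised against NOTCH3 rather than NOTCH3 protein; score merges spot fluorescence near 667 nm with spot signal to noise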
# [13] = probe aNOTCH2 binding on compound microarray – biochemical, small-molecule microarray, 635/667 nm fluorescence, primary screen (AID 1121); settings: higher = more signal;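 note: score merges feature fluorescence read at 667 nm with its signal to noise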
# [14] = molecular target: Carbonic anhydrase 2 (Homo sapiens) (UniProt P00918); assay: compounds binding carbonic anhydrase 2 – biochemical, small-molecule microarray, Alexa647-labelled CAII, profiling panel (AID 1122); settings: CAII-A647 binding fluorescence, higher = more signal
# [15] = COS7 lysate on small-molecule microarray, probe aHis, 635 nm (AID 1123); settings: COS7 cell lysate, fluorescence, higher = more signal;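 note: z-score combines 667nm fluorescence intensity with signal-to-noise per printed compound spot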
# [16] = probe aLAP1 signal on lysate-treated microarray – cell lysate, small-molecule microarray, COS7 lysate, primary screen (AID 1124); settings: probe aLAP1, fluorescence, higher = more signal;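 note: lysate comes from COS7 cells expressing LAP1 and is applied at 0.3 µg/mL; score merges spot fluorescence near 667 nm with signal-to-noise over triplicate slides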
# Sam68 (KHDRBS1) = assay: compounds binding KHDRBS1 protein – biochemical, small-molecule microarray, 635 nm fluorescence, primary screen (AID 1125); settings: higher = more signal;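 note: score merges 667 nm channel intensity with signal to noise over triplicate slides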
# [17] = system: Chordin-like protein 2 (CHRDL2); assay: compounds binding chordin-like 2 – biochemical, small-molecule microarray, 635 nm fluorescence, primary screen (AID 1126); settings: fluorescence 635 nm, higher = more signal;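 note: printed compound slides probed with Chrdl2 protein at 4 µg/mL for 1 h at 4 C; score merges 667 nm emission intensity with signal to noise over three replicate slides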
# [18] = molecular target: Concanavalin-A (Canavalia ensiformis) (UniProt P02866); assay: compounds binding concanavalin A lectin – biochemical, small-molecule microarray, Alexa647 label, 635 nm, artefact control for SMM control protein annotation, primary screen (AID 1127); settings: ConA-A647 binding fluorescence, higher = more signal;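 note: z combines 667 nm emission intensity with signal-to-noise across three replicate slides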
# Chain of Concanavalin-A (Canavalia ensiformis) (P02866 whole entry, looked up): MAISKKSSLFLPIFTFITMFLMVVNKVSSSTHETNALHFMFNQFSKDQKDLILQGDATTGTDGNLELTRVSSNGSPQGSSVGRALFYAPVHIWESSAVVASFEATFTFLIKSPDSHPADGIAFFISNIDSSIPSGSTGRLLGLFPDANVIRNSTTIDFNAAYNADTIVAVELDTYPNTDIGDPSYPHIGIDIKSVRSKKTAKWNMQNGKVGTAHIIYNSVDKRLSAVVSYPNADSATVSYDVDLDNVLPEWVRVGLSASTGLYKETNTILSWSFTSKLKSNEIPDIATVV
SMILES,composite z-score [1],z-score [2],composite z-score [3],composite z-score [4],composite z-score [5],composite z-score [6],composite z-score [7],composite z-score [8],composite z-score [9],composite z-score [10],composite z-score (Albumin (Bos taurus)),composite Z-score [11],composite z-score [12],composite z-score [13],composite z-score [14],composite z-score [15],composite z-score [16],composite z-score (Sam68 (KHDRBS1)),composite z-score [17],composite z-score [18]
COc1ccc(O[C@H]2C=C[C@@H](c3ccccc3)O[C@@H]2CON=C(C)C)cc1,-0.336,-0.75,0.317,0.0047,0.495,0.0761,0.318,0.118,0.314,0.724,0.0254,0.537 (inactive),0.201,-0.0548,0.153,0.136,-0.0187,-1.05,0.0435,0.0731
COC(=O)C1=C(C)N(Cc2ccccc2)[C@]23O[C@](C(=O)OC)(C(=O)N2[C@@H]1c1ccccc1)C(C(=O)OC)=C3C(=O)OC,1.3,-2.76,0.88,-0.328,-1.19,-0.0346,-0.138,0.229,0.569,-0.129,0.387,-0.177 (inactive),0.201,-0.0439,0.489,0.421,-0.624,0.988,0.503,1.18
CCO[C@H](c1cc(OC)cc([N+](=O)[O-])c1OC)[C@H](C)C=CCC(=O)OC,-0.679,0.265,0.46,-0.432,-1.36,-0.248,-0.214,-0.0278,0.11,-0.0356,-0.424,0.277 (inactive),-0.0682,-0.122,-0.324,-0.925,0.251,0.143,0.516,-0.221
COC(=O)[C@H](C)NC(=O)CCC1CC(OC(=O)NCCc2ccc(F)cc2)CC2(CCCC(COC(=O)NCCC(C)C)O2)O1 (stereo not given in full),0.466,0.839,0.482,0.0458,-0.233,-0.119,0.0483,-0.254,0.189,1.07,0.828,0.443 (inactive),-0.0262,0.128,0.325,0.834,-0.234,0.36,0.0905,0.0934
CC(C)CON=C1C[C@@H](O)[C@@H](O)[C@@H]2[C@@H]3C(=O)N(C4CCCCC4)C(=O)[C@@H]3CC[C@H]12,1.2,0.0073,0.999,1.27,-0.0361,-0.0731,-0.16,0.447,0.792,1.13,0.536,-0.409 (inactive),0.0021,-0.125,0.445,0.84,0.606,1.3,0.25,1.11
CCOC(=O)[C@H](Cc1ccccc1)NC(=O)OC1CC(CCC2CC(CC)=NO2)OC2(CCCC(COC(=O)NCCC(C)C)O2)C1 (stereo not given in full),0.836,-1.39,0.0791,0.426,0.0002,0.0292,-0.195,0.152,0.309,0.426,0.459,0.257 (inactive),-0.133,-0.179,0.312,0.86,-0.342,0.676,0.139,0.918
